Bioassay records (PubChem BioAssay)
Most compounds without a hit are left out; they make up all but 10% or so of the library.
CtBP-E1A blk: qHTS Assay for Inhibitors of the CtBP/E1A Interaction; AlphaScreen GST-E1A/His-CtBP binding, 1536-well; stronger effect = lower value; activity change, % (no concentration beside the values); CtBP / adenovirus E1A interaction (AlphaScreen); 0.49% of 340,000 active; in the data active = activity change below about -65%; inconclusive = mostly about -30% to -63%; also: % is scaled to controls: 0 for no effect and ±100 for the full control effect
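GST-E1A and His-tagged CtBP (125 nM each as 5X stock) were preincubated with pin-transferred compound for 2 h at 37 °C in the dark, then glutathione donor and nickel acceptor beads were added for 1 h before AlphaScreen reading.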
HP1b binding inh: HTS for Inhibitors of HP1-beta Chromodomain Interactions with Methylated Histone Tails; AlphaScreen HP1-beta / biotin-H3K9me3 peptide binding; Potency, µM (titrated, usually from 114 µM), for the others: at the top dose activity change, negative = inhibition, hits mostly inhibitors; 0.56% of 390,000 active; AID 540317, 2011; also: potency is read from the fitted curve at half-maximal effect; nearly all actives have a fitted effect of over 70% in size
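HP1-beta protein (50 nM final) preincubated 30 min at room temperature with biotinylated H3(1-18)K9me3 peptide (50 nM) in PBS pH 7.4, 0.01% Tween-20, then compound added for 30 min. AlphaScreen streptavidin donor/nickel chelate acceptor beads (10 ug/mL final), 30 min dark, luminescence read.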
JMJD2A Tudor: qHTS Assay for Inhibitors of JMJD2A-Tudor Domain; AlphaScreen JMJD2A-Tudor / H3K4me3 peptide binding; Potency, µM (top dose mostly 114 µM), without a hit: top-dose activity change, negative = inhibition, most hits filed as inhibitors; 4.4% of 390,000 active; also: potency is read from the fitted curve at half-maximal effect; % is scaled to controls: 0 for no effect and ±100 for the full control effect; nearly all actives have a fitted effect of over 50% in size
Target sequence (O75164 whole entry, looked up, the tested form may be a part): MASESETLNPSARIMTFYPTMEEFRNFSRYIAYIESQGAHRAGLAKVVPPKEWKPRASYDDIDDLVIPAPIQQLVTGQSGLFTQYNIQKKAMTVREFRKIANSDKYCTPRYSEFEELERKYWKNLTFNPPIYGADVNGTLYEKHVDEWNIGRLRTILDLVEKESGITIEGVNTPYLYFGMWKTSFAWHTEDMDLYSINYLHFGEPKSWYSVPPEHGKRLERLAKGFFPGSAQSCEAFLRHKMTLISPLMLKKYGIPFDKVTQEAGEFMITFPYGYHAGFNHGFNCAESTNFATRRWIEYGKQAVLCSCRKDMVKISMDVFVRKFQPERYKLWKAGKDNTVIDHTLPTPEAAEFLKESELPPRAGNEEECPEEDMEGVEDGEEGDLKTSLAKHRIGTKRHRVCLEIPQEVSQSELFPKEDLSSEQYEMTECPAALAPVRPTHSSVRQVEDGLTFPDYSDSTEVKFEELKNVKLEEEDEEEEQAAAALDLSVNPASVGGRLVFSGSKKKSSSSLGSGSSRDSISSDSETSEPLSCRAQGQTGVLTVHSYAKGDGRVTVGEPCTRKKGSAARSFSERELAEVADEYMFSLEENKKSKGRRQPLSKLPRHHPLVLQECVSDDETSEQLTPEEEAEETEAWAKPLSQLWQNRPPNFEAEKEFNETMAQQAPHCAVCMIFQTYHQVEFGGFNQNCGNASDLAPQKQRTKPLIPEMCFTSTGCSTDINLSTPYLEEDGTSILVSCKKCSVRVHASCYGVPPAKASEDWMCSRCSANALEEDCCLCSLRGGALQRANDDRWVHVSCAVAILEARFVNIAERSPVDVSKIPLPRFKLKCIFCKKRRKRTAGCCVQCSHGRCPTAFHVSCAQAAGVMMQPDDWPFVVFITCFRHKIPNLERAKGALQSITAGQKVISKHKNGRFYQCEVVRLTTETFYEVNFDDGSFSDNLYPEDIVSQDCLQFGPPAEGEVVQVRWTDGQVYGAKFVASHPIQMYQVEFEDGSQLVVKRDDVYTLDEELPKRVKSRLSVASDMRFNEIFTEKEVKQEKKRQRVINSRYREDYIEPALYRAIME
BAZ2B block: qHTS Assay for Inhibitors of BAZ2B. AlphaScreen BAZ2B-H3K14Ac peptide displacement. Potency, µM (highest dose often 114 µM), inactives show top-dose activity change, negative = inhibition, actives largely listed as inhibitors. 4.4% of 360,000 active. AID 504333, 2011; also: potency is read from the fitted curve at half-maximal effect; % is scaled to controls: 0 for no effect and ±100 for the full control effect; nearly all actives have a fitted effect of over 60% in size
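AlphaScreen luminescence quantifies BAZ2B engagement of H3K14Ac peptide; the protein and biotinylated peptide are both at 50 nM final, buffer PBS pH 7.4 with 0.01% Tween-20, all steps at room temperature.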
Six1-Eya2 inh: qHTS Assay for Inhibitors of the Six1/Eya2 Interaction. Homeobox protein SIX1 (Homo sapiens) + Protein phosphatase EYA2 (Homo sapiens), …. AlphaScreen GST-Six1/His-Eya2 binding, biochemical; stronger effect = lower value. activity change, % (concentration not given with the values). 0.56% of 360,000 active; in the data active = activity change below about -65%; inconclusive = mostly about -30% to -63%; also: % is scaled to controls: 0 for no effect and ±100 for the full control effect
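GST-Six1 + His-Eya2 (5X stock: 250/500 nM); Tris pH 8.0, 300 mM NaCl, 0.05% BSA, 0.02% Tween 20; GSH donor/Ni acceptor beads; 1 h 37 °C dark; AlphaScreen readout.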
G9a block: qHTS Assay for Inhibitors of Histone Lysine Methyltransferase G9a | G9a H3K9 monomethylation, AlphaScreen, 2 h | Potency, µM (highest dose often 102 µM), inactives show at the top dose activity, negative = inhibition, usual class: inhibitors | 8.8% of 350,000 active | Histone-lysine N-methyltransferase EHMT2 (Homo sapiens), Q96KQ7; also: potency is read from the fitted curve at half-maximal effect; % is scaled to controls: 0 for no effect and ±100 for the full control effect; nearly all actives have a fitted effect of over 75% in size
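G9a (20 nM) preincubated 15 min RT with compounds, then 500 nM biotinylated H3K9 peptide and 20 uM SAM added; 2 h RT reaction. Monomethyl-H3K9 product detected by AlphaScreen with anti-H3K9me1 antibody, streptavidin donor and anti-rabbit IgG acceptor beads.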
* hit, by the source's call; ? = inconclusive; . = no result shown; [ ] = remark or other dose. Unless noted, calls follow the shape of the dose curve; as a rule, active = well fitted inhibition curve with a large enough effect; inconclusive = small, poorly fitted or top-dose-only effect; inactive = no such curve, though single readings can be large or run the other way.

SMILES	CtBP-E1A blk	HP1b binding inh	JMJD2A Tudor	BAZ2B block	Six1-Eya2 inh	G9a block
Cn1c(CBr)c(C(=O)c2ccc([N+](=O)[O-])cc2)c(=O)n(C)c1=O	7	29%	-32%	-35%	-2	28µM*
Cc1c(C(=O)Oc2cc(N)n(S(C)(=O)=O)n2)cccc1[N+](=O)[O-]	-6	8%	-22%	?	-20	16µM*
Cc1cc(C)n(Cc2ccc(C(=O)Nc3cccc(Br)c3)o2)n1	-4	9%	-9%	-4%	6	79µM*
CCOc1ccccc1NC(=O)NCCn1c(=O)oc2ccc(C)cc21	.	7%	-32%	-9%	.	-12%[59 µM]
Cc1cccc(C(=O)NCC(c2cccs2)N2CCOCC2)c1 (stereo not given)	9	18%	-3%	10%	13	7.9µM*
COc1ccc(N2CCN(C(=O)CN3CCN(C(c4ccccc4)c4ccccc4)CC3)CC2)cc1	?	-73%	25µM*	50µM*	?	?
Cc1[nH]c2ccc3ncccc3c2c1C	-7	27%	-22%	50µM*	-13	?
CCOCCCNCC(=O)NCC1CCCCC1	.	?	20µM*	50µM*	3	20µM*
CC(=O)N1CCN(c2ccc(NCc3cccc4ccccc34)cc2)CC1	?	?	22µM*	32µM*	-25	8.9µM*
Cc1cc(Cl)ccc1NC(=O)COC(=O)CCNS(=O)(=O)c1ccccc1	.	44%	2%	6%	0	2%[12.7 µM]
CCOc1ccc(S(=O)(=O)NN=C2CCN(C(C)=O)CC2)cc1	6	37%	-12%	2%	7	50µM*
C=C(C)CNC(=O)C1CCC(=O)N(CCCc2ccccc2)C1 (stereo not given)	7	30%	-8%	.	7	.
CCOC(=O)c1cc2c(C)n(-c3ccc(OCC)cc3)c(C)c2ccc1=O	2	?	?	50µM*	-15	.
Cc1nc2sc(C(c3ccco3)N3CCN(c4ccccc4)CC3)c(O)n2n1 (stereo not given)	1	31%	-26%	-36%	-1	45µM*
O=C(OCC#CCSc1nnc(-c2cccc3ccccc23)o1)c1ccc(F)c(F)c1	.	.	38%	.	.	.
COCCN(C(=O)COC(=O)c1ccc(Cl)s1)c1c(N)n(Cc2ccccc2)c(=O)[nH]c1=O	-1	-2%	-24%	-5%	-9	?
CC(=O)Nc1cccc(-c2ccnc3c2CC(C(=O)NCc2cccs2)O3)c1 (stereo not given)	0	.	.	.	-7	.
CC(C)N1CCN(Cc2cccc(-c3ccco3)c2)CC1CCO (stereo not given)	-5	-12%	-18%	-31%	-3	25µM*
Cc1cc(C(=O)CSC(C)c2nc3ccccc3c(=O)[nH]2)c(C)n1C (stereo not given)	4	11%	-25%	-37%	2	50µM*
COc1ccc(N2C(=O)C3C4C=CC(C5CC45)C3C2=O)c([N+](=O)[O-])c1 (stereo not given)	-1	24%	-20%	12%[57.1 µM]	-2	14%
Cc1ccc(-c2ccccc2NC(=O)CS(=O)CC(=O)Nc2ccc(C)c(Cl)c2)o1 (stereo not given)	-11	1%	-36%	-13%	-23	35µM*
Cc1nn(CCC(=O)NNC(=S)Nc2ccc(F)cc2)c(C)c1Br	-3	20%	-11%	6%	3	?
O=S(=O)(c1cccs1)N1CN(Cc2cccs2)c2nc3ccccc3nc21	-8	10%	-31%	-6%	-5	?
CCCSc1nnc(NC(=O)CSc2sc3c(O)cc(=O)[nH]c3c2C#N)s1	-2	-30%	56µM*	40µM*	-24	11µM*
CC(C)c1ccc(-c2nnc(N)s2)cc1	0	-7%	-13%	2%	21	45µM*
SMILES	CtBP-E1A blk	HP1b binding inh	JMJD2A Tudor	BAZ2B block	Six1-Eya2 inh	G9a block
CCOC(=O)c1ccc(CNC(=O)C2CCCCC2C(=O)OCC(F)(F)F)o1 (stereo not given)	4	2%	6%[11.4 µM]	-9%	0	-4%[12.7 µM]
Cc1ccc(C)c(NC(=O)C2(C)CCCN2C(=O)C(C)C)c1 (stereo not given)	4	.	.	.	3	.
CC1=C(c2ccc(C)c(C)c2)S(=O)(=O)N=C1N1CCC(C(=O)NCCc2ccco2)CC1	.	?	-24%	-17%	.	8%[59 µM]
Cc1c(C(=O)O)cnc2c([N+](=O)[O-])cnn12	0	-1%	8.9µM*	-26%	-4	56µM*
Cc1cc(C)c2nc(NC(=O)C3CC(=O)N(Cc4ccco4)C3)sc2c1 (stereo not given)	?	?	?	40µM*	?	-26%[59 µM]
COc1ccc(/C=C2\SC(=O)N(CC(=O)Nc3cccc(C)c3)C2=O)cc1O	-16	34%	-10%	-21%	-4	.
COc1cccc(CN(C(=O)c2cccs2)C2CCS(=O)(=O)C2)c1 (stereo not given)	20	10%	56µM*	-14%	11	20%
CCN(CC)CCCNC(=O)C(C)Sc1nc(-c2ccccc2)cc(C(F)(F)F)n1 (stereo not given)	.	60%	-1%	-17%	5	.
Fc1ccccc1OCCCN1CCOCC1	10	?	4.5µM*	?	1	?
COc1ccc(NC(=O)CSc2nc(N)cc(N)n2)cc1S(=O)(=O)N1CCCCC1	8	40%	-7%	-6%	-3	?
Oc1ccc(/C=C/c2nc(-c3ccccc3O)n(-c3ccccc3)n2)c(O)c1	.	1%	?	32µM*	.	?
COc1ccc(NC(=O)N2c3ccccc3CC2C)cc1OC (stereo not given)	0	34%	-5%	1%	-7	24%[59 µM]
Cc1ccccc1-n1c(C)cc(/C=C2/C(=N)N3C(c4ccccc4)=CSC3=NC2=O)c1C	-8	-1%	-28%	-7%	-2	?
CCOc1ccc2nc(SC3CC(=O)N(c4ccc(OC)cc4)C3=O)sc2c1 (stereo not given)	1	72%	1%[57.1 µM]	-2%	-1	13µM*
O=C(O)CSC1=NS(=O)(=O)c2ccccc21	.	?	18µM*	.	.	.
O=C(O)c1cnn2c1C(=O)N(Cc1cccs1)CC2	24	32µM*	?	22µM*	-11	40µM*
COC(=O)CCN1CCN(S(=O)(=O)c2ccccc2Br)CC1	1	?	0.79µM*	20µM*	8	3.5µM*
CCN1CCN(C(=S)c2ccc(OC)cc2)CC1	3	-14%	-25%	-2%	10	11µM*
COc1ccc(-c2nnc3n2N=C(c2c(OC)cccc2OC)CS3)cc1OC	.	.	-24%	.	.	.
Cc1[nH]c2ccccc2c1Cc1n[nH]c(=S)o1	2	10%	79µM*	-12%	-10	8.9µM*
